JMJD2A Tudor inh: inhibitors of human JMJD2A Tudor domain; AlphaScreen JMJD2A-Tudor / H3K4me3 peptide binding; 4.4% of 390,000 active; O75164; AID 504339; Potency, µM (titrated, usually from 114 µM), for inactives: at the highest dose activity change, negative = inhibition, usual class: inhibitors; note: % is set by controls: 0 for no effect and ±100 for the full control effect; nearly all actives have a fitted effect of over 50% in size
HP1b binding inh: blocks HP1-beta chromodomain binding to methylated histone tails; AlphaScreen HP1-beta / biotin-H3K9me3 peptide binding; Potency, µM (highest dose often 114 µM), inactives show top-dose activity change, negative = inhibition, usual class: inhibitors; 0.56% of 390,000 active; P83916; AID 540317; note: nearly all actives have a fitted effect of over 70% in size
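HP1-beta protein (50 nM final) preincubated 30 min at room temperature with biotinylated H3(1-18)K9me3 peptide (50 nM) in PBS pH 7.4, 0.01% Tween-20, then compound added for 30 min. AlphaScreen streptavidin donor/nickel chelate acceptor beads (10 ug/mL final), 30 min dark, luminescence read.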
L3MBTL1 inh: blocks human L3MBTL1 | Q9Y468 | AlphaScreen L3MBTL1–H3K9me1 peptide binding | Potency, µM (highest dose often 57.1 µM), without a hit: at the top dose activity, negative = inhibition, most hits filed as inhibitors | 0.66% of 230,000 active | AID 485360; note: % is set by controls: 0 for no effect and ±100 for the full control effect; nearly all actives have a fitted effect of over 60% in size
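AlphaScreen proximity signal between nickel-chelate acceptor and streptavidin donor beads (final 10 ug/mL) reports binding of 50 nM L3MBTL1 to 75 nM biotin-H3 K9me1 peptide; complex incubated with compounds 30 min at room temperature; cefsulodin titration as control.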
G9a block: inhibitors of human histone lysine methyltransferase G9a; Q96KQ7; G9a H3K9 monomethylation, AlphaScreen, 2 h; 8.8% of 350,000 active; Potency, µM (highest dose often 102 µM), for inactives: top-dose activity, negative = inhibition, usual class: inhibitors; note: % is set by controls: 0 for no effect and ±100 for the full control effect; nearly all actives have a fitted effect of over 75% in size
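Step 1: enzyme (final 20 nM) with compound, 15 min RT. Step 2: substrate peptide 500 nM and SAM 20 uM, 2 h RT. Step 3: anti-H3K9me1 antibody and AlphaScreen beads, 10 min, then plate read.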
BAZ2B block: inhibitors of human BAZ2B bromodomain; Q9UIF8; AlphaScreen BAZ2B-H3K14Ac peptide displacement; Potency, µM (series often up to 114 µM), inactives show top-dose activity change, negative = inhibition, most hits filed as inhibitors; 4.4% of 360,000 active; note: % is set by controls: 0 for no effect and ±100 for the full control effect; nearly all actives have a fitted effect of over 60% in size
Target sequence (Q9UIF8 whole entry, looked up): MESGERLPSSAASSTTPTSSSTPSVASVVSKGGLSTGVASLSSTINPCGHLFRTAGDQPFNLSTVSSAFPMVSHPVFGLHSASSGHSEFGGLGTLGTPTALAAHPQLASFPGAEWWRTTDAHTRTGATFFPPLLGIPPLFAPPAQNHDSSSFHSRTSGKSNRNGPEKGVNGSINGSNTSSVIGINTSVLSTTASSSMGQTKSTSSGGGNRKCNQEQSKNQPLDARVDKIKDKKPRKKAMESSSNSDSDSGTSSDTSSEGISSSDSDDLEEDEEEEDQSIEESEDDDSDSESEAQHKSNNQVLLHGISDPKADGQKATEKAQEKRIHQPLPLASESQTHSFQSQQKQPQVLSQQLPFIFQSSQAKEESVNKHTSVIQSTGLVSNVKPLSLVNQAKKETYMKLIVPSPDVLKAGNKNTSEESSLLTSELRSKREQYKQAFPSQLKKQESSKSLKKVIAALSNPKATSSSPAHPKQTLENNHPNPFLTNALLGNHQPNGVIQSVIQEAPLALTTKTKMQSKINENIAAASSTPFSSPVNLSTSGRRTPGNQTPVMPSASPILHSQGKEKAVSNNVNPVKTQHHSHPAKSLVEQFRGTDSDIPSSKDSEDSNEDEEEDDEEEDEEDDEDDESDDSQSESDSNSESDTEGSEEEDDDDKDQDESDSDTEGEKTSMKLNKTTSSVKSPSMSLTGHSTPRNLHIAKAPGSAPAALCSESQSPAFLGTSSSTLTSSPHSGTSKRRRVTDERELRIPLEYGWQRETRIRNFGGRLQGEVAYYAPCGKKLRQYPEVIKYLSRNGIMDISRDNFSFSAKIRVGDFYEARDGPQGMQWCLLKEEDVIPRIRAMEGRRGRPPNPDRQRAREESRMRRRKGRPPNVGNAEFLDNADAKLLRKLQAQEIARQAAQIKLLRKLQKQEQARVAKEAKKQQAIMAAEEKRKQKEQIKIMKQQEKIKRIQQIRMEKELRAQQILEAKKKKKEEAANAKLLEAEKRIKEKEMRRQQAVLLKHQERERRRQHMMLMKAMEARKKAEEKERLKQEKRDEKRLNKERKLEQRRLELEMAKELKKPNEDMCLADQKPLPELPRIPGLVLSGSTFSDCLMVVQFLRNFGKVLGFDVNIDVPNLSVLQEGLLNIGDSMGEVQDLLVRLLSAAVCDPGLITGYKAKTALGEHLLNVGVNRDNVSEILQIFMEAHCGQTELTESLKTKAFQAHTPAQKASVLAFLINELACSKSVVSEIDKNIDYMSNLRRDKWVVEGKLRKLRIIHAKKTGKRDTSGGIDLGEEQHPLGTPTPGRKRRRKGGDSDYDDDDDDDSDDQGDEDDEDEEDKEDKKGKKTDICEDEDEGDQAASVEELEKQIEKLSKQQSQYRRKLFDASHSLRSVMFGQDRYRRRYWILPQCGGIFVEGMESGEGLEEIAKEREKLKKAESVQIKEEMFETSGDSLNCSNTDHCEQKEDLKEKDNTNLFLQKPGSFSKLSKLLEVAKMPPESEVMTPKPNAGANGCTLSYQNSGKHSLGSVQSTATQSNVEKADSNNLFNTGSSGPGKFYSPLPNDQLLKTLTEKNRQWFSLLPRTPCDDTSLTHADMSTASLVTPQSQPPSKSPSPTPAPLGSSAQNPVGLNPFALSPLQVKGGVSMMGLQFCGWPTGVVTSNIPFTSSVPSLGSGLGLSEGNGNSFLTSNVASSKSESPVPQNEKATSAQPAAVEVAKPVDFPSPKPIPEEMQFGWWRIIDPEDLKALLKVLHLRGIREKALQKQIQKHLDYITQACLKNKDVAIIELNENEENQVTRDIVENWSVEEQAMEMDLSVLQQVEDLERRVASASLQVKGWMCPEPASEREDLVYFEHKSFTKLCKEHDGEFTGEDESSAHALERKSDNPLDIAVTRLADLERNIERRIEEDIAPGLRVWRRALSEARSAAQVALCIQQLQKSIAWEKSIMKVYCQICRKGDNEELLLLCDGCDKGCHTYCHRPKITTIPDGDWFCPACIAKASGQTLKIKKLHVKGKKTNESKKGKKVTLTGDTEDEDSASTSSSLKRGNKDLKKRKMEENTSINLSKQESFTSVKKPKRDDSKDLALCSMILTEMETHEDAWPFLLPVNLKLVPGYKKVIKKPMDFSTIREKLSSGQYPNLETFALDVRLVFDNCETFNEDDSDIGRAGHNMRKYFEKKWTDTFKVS
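AlphaScreen displacement of biotin-H3(5-23)K14Ac peptide (50 nM final) from BAZ2B (50 nM final) in PBS pH 7.4, 0.01% Tween-20; complex preformed 30 min RT, then compounds (top 110 uM) 30 min RT, beads 20 min dark.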
* = called active by the depositor; ? = inconclusive; nt = no result shown; ! = not active in a repeat; [ ] = another dose, or the depositor's remark. Shown are actives, neighbours in structure and some others; about 11% of the full set was active somewhere. Calls come from the whole dose curve; as a rule, active = well fitted inhibition curve with a large enough effect; inconclusive = small, poorly fitted or top-dose-only effect; inactive = no such curve, though single readings can be large or run the other way. Potency is the fitted concentration of half-maximal effect.

SMILES	JMJD2A Tudor inh	HP1b binding inh	L3MBTL1 inh	G9a block	BAZ2B block
COc1ccc(OC)c([C@H](O)[C@H](C)N)c1	nt	nt	nt	19%[21.5 µM]	nt
O=C(O)c1cccc2nc3ccccc3nc12	-9%	41%	7%	40µM*	-31%
Cc1ccc(N2C(=O)NC(=O)/C(=C\C=C\c3ccco3)C2=O)cc1C	?	?	?	10µM*	45µM*
CCCCC/C=C\C/C=C\C/C=C\C/C=C\CCCC(=O)NCCc1ccc(O)c(O)c1	nt	nt	nt	11µM*	nt
C[C@@H]1C(=O)O[C@H]2C[C@@]34[C@H]5C[C@@H](C(C)(C)C)[C@]36[C@@H](OC(=O)[C@@H]6O)O[C@@]4(C(=O)O5)[C@]21O	-3%	30%	nt	10%	8%
Cc1c(Cl)cccc1N1C(=O)NC(=O)/C(=C\c2cc(C)n(-c3cccc(C(=O)O)c3C)c2C)C1=O	-17%	8%	-12%	nt	?
COP(=O)(OC)C(Nc1ccccc1)c1ccccc1 (stereo not given)	-15%	44%	-10%	-21%	0%
COc1cccc(CN2CCNCC2)c1	-10%	37%	16%	79µM*	-6%
CCCCC/C=C\C/C=C\C/C=C\C/C=C\CCCC(=O)NCCCC(=O)O	nt	nt	nt	-5%[59 µM]	nt
CCCCCCCSc1cc(OC)c(CCN(C)C)cc1OC	35µM*	?	?	?	25µM*
Cn1c(=O)oc2cc(NC(=O)CCl)ccc21	-15%	54%	nt	-6%[12.7 µM]	2%
OCCN(CC#CC(O)(c1ccccc1)C1CCCC1)CCO (stereo not given)	?	23%	4%	50µM*	-33%
CC1CC[C@]2(NC1)OC1CC3C4CC=C5CC(O)CC[C@@]5(C)C4CC[C@]3(C)C1C2C (stereo not given in full)	nt	nt	nt	-48%[2.33 µM]	nt
Cc1[nH]c2ccccc2c1C(=O)CN1CC=C(c2ccccc2)CC1	-32%	3%	-12%	?	-32%
CCN(CC)c1ccc(NC(=O)c2cccc(C)c2)cc1S(=O)(=O)Nc1ccccc1OC	?	?	1%	3.5µM*	-37%
O=c1oc(Cl)c(Cl)c2ccccc12	?	-11%	5%	6.7µM*	?
Cc1ccc(-n2c(/C=C/c3ccccc3)nc3ccccc3c2=O)cc1Cl	-4%	17%	nt	10%[59 µM]	2%
CC(C)C[C@H]1C(=O)N2CCC[C@H]2[C@]2(O)O[C@](NC(=O)[C@@H]3C=C4c5cccc6[nH]c(Br)c(c56)C[C@H]4N(C)C3)(C(C)C)C(=O)N12	nt	nt	nt	24µM*	nt
COc1ccc(CC(=O)Nc2ccc(C#N)c(Cl)c2)cc1S(=O)(=O)N1CCOCC1	-10%	18%	nt	40µM*	?
OC1(c2ccc(Cl)cc2)CCN(Cc2c[nH]c3ccccc23)CC1	-34%	-16%	nt	30%[59 µM]	nt
Cc1ccc(C)c(S(=O)(=O)c2nnn3c2nc(N2CCN(C)CC2)c2sccc23)c1	-29%	41%	nt	5%[59 µM]	?
c1ccc(CN2CCC3(CCNCC3)CC2)cc1	nt	nt	nt	-28%[12.7 µM]	nt
CC(Cc1ccccc1)NCC(=O)Nc1cc(N(C)C)nc2ccccc12 (stereo not given)	1.1µM*	?	nt	?	35µM*
CNC(=O)Oc1ccc2c(c1)[C@@]1(C)CCN(C)[C@@H]1N2C	nt	nt	nt	8%[21.5 µM]	nt
CCOC(=O)CCCc1cc[c]([Sb](=[O])([OH])[OH])cc1	0.71µM*	1.3µM*	nt	nt	nt
SMILES	JMJD2A Tudor inh	HP1b binding inh	L3MBTL1 inh	G9a block	BAZ2B block
Cc1cccc(-n2c(O)c(/C=N/NC(=O)c3ccncc3)c(=O)[nH]c2=O)c1	79µM*	35%	-12%	37%[12.7 µM]	?
COc1ccc(NC2Oc3cc4c(cc3C(c3cc(OC)c(OC)c(OC)c3)C2C)OCO4)cc1 (stereo not given)	56µM*	?	nt	nt	nt
CCCOc1ccccc1NP(=O)(Oc1ccccc1)Oc1ccccc1	53%	76%	nt	68%	37%
CN1CC[C@@]2(C)c3cc(O)ccc3N(C)[C@@H]12	4µM*!	?	nt	nt	nt
O=C(c1cccnc1)c1cc2ccccc2[nH]1	1%	35%	4%	-5%[59 µM]	1%
CN(C)c1ccc(/C=C2\C(=O)NC(=O)N(Cc3ccc(F)cc3)C2=O)cc1	-11%	20%	nt	nt	-10%
COc1ccc(C=O)cc1	3%	49%	-5%	-4%[0.501 µM]	1%
COc1cc(N2CCOCC2)ccc1C=C1C(=O)NC(=O)NC1=O	-10%	-12%	25%	79µM*	0%
O=C(Nc1cccc(F)c1)N1CCCC2(CCN(C(=O)Oc3ccccc3)CC2)C1	nt	nt	nt	3%[12.7 µM]	nt
CCCc1cnc2c(c1SCC(=O)Nc1ccc([N+](=O)[O-])cc1)c(=O)n(C)c(=O)n2C	-24%	-5%	nt	13µM*	-16%
COC(=O)c1ccccc1N=Cc1c(O)[nH]c(=O)[nH]c1=O	10%	64%	nt	?	23%
Cc1nc2c(=O)n(C)c(=O)nc-2n(C)n1	6%	17%	0.11µM*	-18%[59 µM]	-5%
Cc1ccc2c(c1)[C@@H]1CN(C)CC[C@H]1N2	nt	nt	nt	3%[12.7 µM]	nt
CC1CCN(S(=O)(=O)c2ccc(NN=C(C#N)C#N)cc2)CC1	nt	nt	nt	?	45µM*
CSc1ncc(Cl)c(C(=O)O)n1 (tested in a mixture with another compound)	79µM*	15%	nt	nt	?
Oc1ccc2ccccc2c1CN1CC=C(c2ccccc2)CC1	-2%[57.1 µM]	51%	4%	45µM*	-15%
CC(C)(C)OC(=O)c1ncn2c1[C@@H]1CCCN1C(=O)c1c(Br)cccc1-2	nt	nt	nt	11%[12.7 µM]	nt
CCOc1ccc(OC(=O)c2ccc3c(=O)n4c(nc3c2)CCC4)cc1	?	-8%	0%	-29%[59 µM]	?
CC1(C)OC(c2ccccc2)=C/C(=C/C=C2C(=O)NC(=O)NC2=O)O1	-31%	-4%	nt	35µM*	-37%
